Measured values as given in PMC10668032, “Altered binding affinity of SIX1-Q177R correlates with enhanced WNT5A and WNT pathway effector expression in Wilms tumor”.
Over roughly 33,000 sequences, “e-score” has its median near -0.053; the highest 2% begin near 0.38. Shown is part of a subset that was picked to be rich in the highest values.

target: T1, SIX1 homeodomain (reference allele) (human, UniProt Q15475 108-198); test: universal protein binding microarray; Universal all-10-mer PBM (8x60K, AMADID 030236), 300 nM GST-tagged protein, Alexa Fluor 488 anti-GST; buffer, salt, pH and temperature not stated (as in Berger); high values mean tight binding; details: protein: ivt; tags: N-terminal GST; dsDNA, one strand shown
T1 sequence: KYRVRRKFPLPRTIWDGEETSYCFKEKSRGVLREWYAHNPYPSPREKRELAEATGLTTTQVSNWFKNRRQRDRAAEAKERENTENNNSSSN
Summary of the method: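 GST-tagged homeodomains were made by in vitro transcription/translation and quantified by anti-GST western blot against a recombinant GST standard curve. They were applied in duplicate at 300 nM final concentration to universal 'all 10-mer' protein binding microarrays (8×60K format). Binding was quantified as 8-mer E-scores with the Universal PBM Analysis Suite.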

Sequence	binding signal [E-score]
CACCCCTC	0.251 ± 0.0895
ACGTATAT	0.271 ± 0.065
AGGTGAGA	0.159 ± 0.0138
TACGTGGA	0.195 ± 0.113
GATGGGGA	0.191 ± 0.049
ATATGGTC	0.277 ± 0.0141
CGATAGGC	0.175 ± 0.0335
CCGGATCA	0.454 ± 0.013
CGGATCCG	0.417 ± 0.0204
ATACTTTA	0.261 ± 0.0614
ATCGGACA	0.237 ± 0.0182
CCCCGCGA	0.229 ± 0.018
AATATCGT	0.309 ± 0.0634
GATTATGC	0.265 ± 0.0543
CATATACC	0.282 ± 0.0234
AGGTGTCG	0.399 ± 0.0161
GATCTTTA	0.164 ± 0.0165
CCCCGATA	0.347 ± 0.00347
AGGCGATA	0.357 ± 0.00753
ACCGATAC	0.453 ± 0.017
TGAGATCA	0.33 ± 0.0117
AATATCCT	0.282 ± 0.0516
CGTGTCAG	0.202 ± 0.0504
GATCTCGA	0.221 ± 0.00099
TACACCGA	0.361 ± 0.0113

Sequence	binding signal [E-score]
AGGGGATC	0.426 ± 0.0173
GAAACACC	0.189 ± 0.0066
CGGATTAC	0.299 ± 0.00435
CATATCCA	0.348 ± 0.0227
ACGGATAC	0.454 ± 0.00689
ATATGAGG	0.156 ± 0.0225
GGGACACC	0.341 ± 0.0406
CATAGATA	0.259 ± 0.0781
GCACGATA	0.325 ± 0.00783
GTGTATCA	0.4623 ± 0.00404
ATCATTGC	0.244 ± 0.0146
TATACTGA	0.239 ± 0.00916
CGGTATTA	0.368 ± 0.031
ATCTATCG	0.23 ± 0.0219
GCCAATAC	0.16 ± 0.00361
GTATACAC	0.371 ± 0.00578
GATCGGGA	0.314 ± 0.0357
AGGATATA	0.346 ± 0.0479
TCGTATAA	0.194 ± 0.0979
AACCTATC	0.246 ± 0.0031
GATATACC	0.4592 ± 0.00376
AATTGTGA	0.185 ± 0.0272
ATCTATTC	0.24 ± 0.00333
AGTATCCA	0.391 ± 0.00372
CCGATCCA	0.29 ± 0.0686

Sequence	binding signal [E-score]
AGGGGATG	0.201 ± 0.0454
CTCTATCC	0.216 ± 0.0113
AATGATAG	0.309 ± 0.0717
CGCATATC	0.414 ± 0.0167
CTTATCCA	0.186 ± 0.0114
ATCCCCGA	0.368 ± 0.0273
ATCCTCTC	0.264 ± 0.0756
CGAGATGA	0.187 ± 0.0163
CATCCACG	0.183 ± 0.0475
ATCCCGTA	0.342 ± 0.0301
CGTGTATA	0.247 ± 0.0518
ATAGCTAT	0.27 ± 0.0878
GACACCTA	0.3565 ± 0.0024
ATACCCCG	0.4703 ± 0.00344
ACACCGTG	0.277 ± 0.0223
ATAGATAC	0.393 ± 0.0221
ACGATATG	0.417 ± 0.0227
CCTATATC	0.352 ± 0.0286
ACACGATG	0.156 ± 0.0256
AGTATAAT	0.265 ± 0.0967
TATTAAAA	0.18 ± 0.0684
CCTGGATA	0.313 ± 0.0384
ATATGATG	0.202 ± 0.0156
ACCTGATC	0.31 ± 0.0291
AATCCGCC	0.212 ± 0.00218

Sequence	binding signal [E-score]
GGAATACC	0.295 ± 0.024
AGAGCGAT	0.159 ± 0.0536
TATCCGCA	0.4006 ± 0.00313
GATCCGAC	0.389 ± 0.0403
CGGATCAC	0.463 ± 0.00697
ACTATCAT	0.3 ± 0.0715
CTATCACA	0.311 ± 0.0251
ATGGATAC	0.447 ± 0.0217
AGGGATAC	0.4148 ± 0.000559
CATGATCC	0.394 ± 0.00778
AATACCGG	0.273 ± 0.0276
ACATTGAT	0.154 ± 0.01
CCTATCCA	0.232 ± 0.0293
CTGATATA	0.358 ± 0.0287
ATCCCCGG	0.307 ± 0.0247
ACCCATAT	0.3794 ± 0.00238
TACAGGTA	0.244 ± 0.0285
CTGATCGC	0.191 ± 0.0397
ATTGAGAC	0.212 ± 0.0411
TGATCCCA	0.3763 ± 0.00132
GAGATATA	0.359 ± 0.0685
ACACCTAC	0.191 ± 0.0849
CTGGATCC	0.351 ± 0.0527
GTGATCAA	0.236 ± 0.0408
ATCTGGCC	0.181 ± 0.0229

Sequence	binding signal [E-score]
AAGGTATG	0.201 ± 0.00407
AATATCCC	0.378 ± 0.0135
ATACCGGG	0.399 ± 0.016
AGGGTGTA	0.313 ± 0.048
GGATTGGA	0.171 ± 0.00314
CATACTCA	0.152 ± 0.0301
GTATTGTA	0.272 ± 0.0188
CCAATTAG	0.188 ± 0.014
ACGCGATC	0.275 ± 0.00505
CGCGATCC	0.391 ± 0.0245
CTTGTATC	0.266 ± 0.0293
CATCTCAG	0.227 ± 0.014
CACACCTC	0.267 ± 0.0486
ACCATACC	0.154 ± 0.0389
ATGATACA	0.449 ± 0.0144
GGGAAACC	0.162 ± 0.106
TCCCCTCA	0.175 ± 0.0645
CCAAGATC	0.22 ± 0.0354
ATAGATGA	0.287 ± 0.0197
ATCCGGAG	0.299 ± 0.0152
AATCCGGT	0.252 ± 0.0106
GATCACCC	0.407 ± 0.0371
ACGGTGTA	0.255 ± 0.00781
ATACGACG	0.191 ± 0.00652
CTAGTATC	0.388 ± 0.0365

Sequence	binding signal [E-score]
ATCCGGCC	0.316 ± 0.022
GATACGGC	0.4543 ± 0.00163
ATCGCATC	0.3271 ± 0.00246
AGAAGATC	0.231 ± 0.077
AATACGGA	0.169 ± 0.0478
CTATCTCA	0.256 ± 0.0685
ATAATACC	0.421 ± 0.0503
CGACACCC	0.439 ± 0.0379
GGTATCGA	0.463 ± 0.00936
TCGTATCA	0.45 ± 0.0228
ATCTCTCC	0.184 ± 0.128
CGATACTA	0.424 ± 0.0171
ATCTCCTA	0.159 ± 0.082
GCATCATA	0.183 ± 0.0507
ATCAGGTA	0.2929 ± 0.00141
GTGTCATA	0.369 ± 0.0321
GGTGTCAC	0.476 ± 0.0116
AGGTATGG	0.177 ± 0.0177
ACCCGACA	0.239 ± 0.0574
GCTGAGAC	0.214 ± 0.0303
GGACACGA	0.176 ± 0.0225
CATAAACC	0.19 ± 0.0201
GATCAGCC	0.293 ± 0.0341
ACTAGTAT	0.249 ± 0.0623
CAGATTAC	0.187 ± 0.0577

Sequence	binding signal [E-score]
GATCGACC	0.162 ± 0.12
CGATCACA	0.273 ± 0.0408
CAGATACA	0.355 ± 0.0318
CAGATACG	0.334 ± 0.0281
ATCTGATA	0.446 ± 0.0144
ATGATCGA	0.173 ± 0.029
GAAGATCC	0.297 ± 0.0273
ATATCCAT	0.389 ± 0.0181
CTGGGATC	0.297 ± 0.0767
ATATTGTA	0.294 ± 0.0399
ATCCGAAT	0.313 ± 0.0137
GGATCCCC	0.419 ± 0.0404
ATGTATTA	0.241 ± 0.0485
TATACATA	0.246 ± 0.0104
GTATAACA	0.238 ± 0.00858
CGGGATGA	0.159 ± 0.0157
TACGCATA	0.197 ± 0.0197
TGTATTAA	0.275 ± 0.027
ATCAATTA	0.229 ± 0.0261
AACGGGAT	0.243 ± 0.0163
ATCCCAAC	0.189 ± 0.0265
AGATACAT	0.329 ± 0.00303
ACACCTAG	0.231 ± 0.0166
ATATGGAT	0.371 ± 0.00838
ATCCGATG	0.253 ± 0.0575
